Molecules are shown by their SMILES. Results filed as inconclusive are left out. A number with no mark means an inactive call. Activity calls are given as the source filed them. Calls come from the whole dose curve; as a rule, active = well fitted inhibition curve with a large enough effect in the repeat runs; inconclusive = weak or mixed curves; inactive = flat fitted curve, though single readings scatter.
% is set by controls: 0 for no effect and ±100 for the full control effect.

This assay deals with Luciferin 4-monooxygenase (Photinus pyralis) (UniProt P08659). Nature of the assay: qHTS assay to identify small molecule inhibitors of firefly luciferase (AID 1224835). Note: nearly all actives have a fitted effect of over 25% in size. As to conditions: purified P. pyralis luciferase, luminescence inhibition; series mostly up to 115 µM; activity change, negative = inhibition: at the top concentration. From the text: U.S. Tox21 Program National Center for Advancing Translational Sciences [NCATS] NIH Chemical Genomics Center [NCGC] U.S. Environmental Protection Agency [EPA] National Institutes of Environmental Health Sciences [NIEHS] National Toxicology Program [NTP] U.S. Food and Drug Administration [FDA] Tox21 Assay Overview: Firefly (Photinus pyralis) luciferase is one of the most commonly used transcriptional reporters. Firefly luciferase reporter-gene assays are generally considered one of the most sensitive assay types (Wood, 1995; Wood, 1998). However, it was initially observed, in 1991, by Thompson et al., that compounds that resemble the substrates of firefly luciferase (FLuc) can act as competitive inhibitors of the enzyme, and that these compounds, upon interaction with luciferase in the cell, can actually stabilize the protein and increase its half-life. Previous profiling work by other groups to determine the prevalence of compounds that affect FLuc enzymatic activity (PubChem AID 411) identified that ~3% of the MLSMR library (then at ~72K) inhibited FLuc. […] Thus the Tox21 10K library is profiled for activity against FLuc using a biochemical assay of purified FLuc and KM concentrations of FLuc substrates (D-luciferin and ATP).
Sequence of Luciferin 4-monooxygenase (Photinus pyralis) (P08659 whole entry, looked up): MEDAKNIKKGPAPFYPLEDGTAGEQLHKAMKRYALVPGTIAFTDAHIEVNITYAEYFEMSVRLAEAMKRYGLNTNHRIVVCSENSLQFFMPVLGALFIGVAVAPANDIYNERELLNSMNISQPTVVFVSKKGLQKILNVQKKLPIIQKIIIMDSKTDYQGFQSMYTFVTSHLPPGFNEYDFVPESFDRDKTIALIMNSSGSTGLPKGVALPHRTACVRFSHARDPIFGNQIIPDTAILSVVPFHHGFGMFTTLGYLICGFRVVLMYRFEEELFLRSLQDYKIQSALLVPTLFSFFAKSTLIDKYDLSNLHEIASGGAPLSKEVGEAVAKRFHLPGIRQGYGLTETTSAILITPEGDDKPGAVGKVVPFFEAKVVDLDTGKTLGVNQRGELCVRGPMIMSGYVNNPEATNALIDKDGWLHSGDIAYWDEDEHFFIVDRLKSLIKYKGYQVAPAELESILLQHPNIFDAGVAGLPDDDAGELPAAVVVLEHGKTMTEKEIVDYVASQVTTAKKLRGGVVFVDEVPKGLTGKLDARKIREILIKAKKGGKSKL
These assay plates were then treated with 23nL of compound or DMSO using a Kalypsys pin tool, which allows for delivery of a 6-point interplate titration of each compound to the assay plate (quantitative HTS.) 1 uL of firefly luciferase mix (containing 50 mM Tris acetate, pH 7.6, 0.04 uM P. pyralis luciferase, 0.01% Tween, 0.05% BSA and dH2O) was then delivered by FRD to each well. Luciferase activity was then measured using a ViewLux CCD imager.
A general note: Quantitative high-throughput screening tests each substance at several concentrations.
`C[Si](Cl)(c1ccccc1)c1ccccc1`: the “activity change, negative = inhibition” value is 2.64%. The same measure, in the same setting: in the case of `CN(C)[C@@H](CCOc1cccc2ccccc12)c1ccccc1` it was 2.05% [at 52.9 µM]; in that of `Cc1cc(C(C#N)c2ccc(Cl)cc2)c(Cl)cc1NC(=O)c1cc(I)cc(I)c1O` (stereo not given), -0.541% [at 52.9 µM]. As to `Cc1cc(C(C)(C)C)cc(C)c1CC1=NCCN1`, the “activity change, negative = inhibition” value is 0.58% [at 52.9 µM].

In the case of `CCCCN(CCCC)CC(O)c1cc(Cl)cc2c1-c1ccc(Cl)cc1/C2=C/c1ccc(Cl)cc1` (stereo not given), the “activity change, negative = inhibition” value was -0.744% [at 52.9 µM]. Take `CCOC(=O)c1ccc(C2CCC(NC[C@H](O)COc3ccc(O)c(NS(C)(=O)=O)c3)CC2)cc1` (stereo not given in full): the “activity change, negative = inhibition” value is -4.1%. On to `C#C[C@]1(OC(C)=O)CC[C@H]2[C@@H]3CCC4=C[C@@H](OC(C)=O)CC[C@@H]4[C@H]3CC[C@@]21C`, for which the “activity change, negative = inhibition” value is 5.77% [at 52.9 µM]. Take `CCCCCCCCCCOC(=O)c1ccccc1C(=O)OCCCCCCCC`: the “activity change, negative = inhibition” value was 3.24%. As to `Oc1ccccc1O`, the Potency result was “inactive”. In the case of `CCCCCCOC(=O)C(C)CC` (stereo not given), the “activity change, negative = inhibition” value is 0.415%. Consider `Cl[Si](Cl)(c1ccccc1)c1ccccc1`, for which the “activity change, negative = inhibition” value was -0.133%. Turning to `C#Cc1ccc(-c2ccccc2F)cc1`, the Potency was 30.9 µM (active). Consider `COC1=C(OC)C(=O)C(CCCCCCCCCCO)=C(C)C1=O`, for which the “activity change, negative = inhibition” value is -8.59% [at 52.9 µM]. Same read-out and setting: in the case of `CCc1ccc(Br)cc1` it was -1.24%; in that of `CCCCCCCCCCC[C@@H](C[C@@H]1OC(=O)[C@H]1CCCCCC)OC(=O)[C@H](CC(C)C)NC=O`, -1.02% [at 52.9 µM]. Regarding `Nc1ccc(NCCO)c([N+](=O)[O-])c1`, the Potency was 35.6 µM (active).

`CCc1cccc(CC)c1NC(=O)CN(CC(=O)O)CC(=O)O`: the “activity change, negative = inhibition” value was -0.4% [at 52.9 µM]. As to `O=[N+]([O-])c1ccc(O)cc1C(F)(F)F`, the “activity change, negative = inhibition” value was 1.92%.

In the case of `C#C[C@]1(O)CC[C@H]2[C@@H]3[C@H](C)CC4=C(CCC(=O)C4)[C@H]3CC[C@@]21C`, the “activity change, negative = inhibition” value is -2.49% [at 52.9 µM].

For the compound `CN1CCN2c3ccccc3Cc3ccccc3C2C1` (stereo not given), the “activity change, negative = inhibition” value was -4.6% [at 52.9 µM]. In the case of `O=C(O)Cc1ccc2c(c1)C(=O)c1ccccc1CO2`, the Potency was 30.9 µM (active). For `CC(CO)Oc1ccccc1` (stereo not given), the “activity change, negative = inhibition” value was 1.69%.

Regarding `OC[C@@H](O)[C@@H](O)CO`, the “activity change, negative = inhibition” value is 1.79%. For the compound `CCCCCCCCCCCCOC(=O)c1ccc(O)cc1`, the “activity change, negative = inhibition” value is -1.1%. For `C=Cc1cccc(C)c1`, the Potency result was “inactive”.

In the case of `CCCC(=O)OCOC(=O)C1=C(C)NC(C)=C(C(=O)OC)C1c1cccc(Cl)c1Cl` (stereo not given), the “activity change, negative = inhibition” value is 9.43% [at 52.9 µM].

On to `c1ccsc1`, for which the “activity change, negative = inhibition” value was 3.18%. On to `CCCCOC(=O)CO`, for which the “activity change, negative = inhibition” value is 0.585%. For `CCC(C)n1ncn(-c2ccc(N3CCN(c4ccc(OC[C@H]5CO[C@](Cn6cncn6)(c6ccc(Cl)cc6Cl)O5)cc4)CC3)cc2)c1=O` (stereo not given in full), the “activity change, negative = inhibition” value was -3.24% [at 52.9 µM].

`CN(C)CCN1CCN(c2cccc(Cl)c2)C1=O`: the “activity change, negative = inhibition” value was -0.069% [at 52.9 µM]. Take `Cc1ccc(N/N=c2\c(=O)cc/c(=N\Nc3ccc(S(=O)(=O)O)cc3)c2=O)c(C)c1`: the Potency was 28.3 µM (active).

As for `CCCCC(CC)COC(=O)CCCCC(=O)OCc1ccccc1` (stereo not given), the “activity change, negative = inhibition” value is 1.05%. For the compound `CCOC(=O)NNc1ccc(N(CC)CC(C)O)nn1` (stereo not given), the “activity change, negative = inhibition” value was -5.17% [at 52.9 µM]. For `COc1ccc2cc1Oc1ccc(cc1)C[C@H]1c3c(cc4c(c3Oc3cc5c(cc3OC)CCN(C)[C@@H]5C2)OCO4)CCN1C`, the “activity change, negative = inhibition” value was 1.96% [at 52.9 µM]. On the same count and under the same terms, in the case of `CC1(C)CCC[C@]2(C)[C@H]3CC(=O)O[C@]3(C)CC[C@@H]12` it was 4.83%. For `CCN(CC)c1ccc2c(-c3ccc(S(=O)(=O)O)cc3S(=O)(=O)[O-])c3ccc(=[N+](CC)CC)cc-3oc2c1`, the Potency is 26 µM (active). Consider `Cc1c(C)c2c(c(C)c1OC(=O)c1cccnc1)CC[C@@](C)(CCC[C@H](C)CCC[C@H](C)CCCC(C)C)O2`, for which the “activity change, negative = inhibition” value is 0.536% [at 52.9 µM]. Consider `CNC(=O)c1ccccc1Sc1ccc2c(/C=C/c3ccccn3)n[nH]c2c1`, for which the Potency was 0.871 µM (active). As to `Clc1sc(Cl)c(Cl)c1Cl`, the “activity change, negative = inhibition” value was 0.693%. As for `CC(=O)c1ccc(C(C)=O)cc1`, the “activity change, negative = inhibition” value was -0.108%.

The values are drawn from PubChem BioAssay (Tox21).
